For five sequences, binding signal results are on record in article PMC11006913.

Numbering of substitutions follows the chain as printed.

What all share (test): PBM; 200 nM protein, PBS
Conditions in all cases: dsDNA, one strand shown

The target in test [1] is HOXB4 (Homo sapiens, UniProt P17483 148-234).
In test [2] the target is T1, VENTX (Homo sapiens, UniProt O95231 78-163, R121Q).
T1 sequence: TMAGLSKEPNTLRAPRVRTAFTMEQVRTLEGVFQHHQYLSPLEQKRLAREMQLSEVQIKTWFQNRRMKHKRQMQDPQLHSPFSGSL

The next test addresses ALX4 (Homo sapiens, UniProt Q9H161 200-286).
In test [3] the target is T2, PAX4 (Homo sapiens, UniProt O43316 9-242, R200K).
T2 sequence: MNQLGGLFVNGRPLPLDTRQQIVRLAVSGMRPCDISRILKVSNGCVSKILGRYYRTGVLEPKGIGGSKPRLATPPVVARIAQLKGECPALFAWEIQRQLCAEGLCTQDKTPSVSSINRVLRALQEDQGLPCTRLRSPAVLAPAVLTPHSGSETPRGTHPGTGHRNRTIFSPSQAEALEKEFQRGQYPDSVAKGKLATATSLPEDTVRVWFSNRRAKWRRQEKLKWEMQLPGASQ

In test [4] the target is PRRX1 (Homo sapiens, UniProt P54821 80-166, F113S).
PRRX1 (Homo sapiens, UniProt P54821 80-166, F113S), sequence (P54821 80-166 F113S): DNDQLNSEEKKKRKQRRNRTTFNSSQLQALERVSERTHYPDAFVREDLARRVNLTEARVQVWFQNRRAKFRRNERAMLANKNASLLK
Test [5] concerns the target T3, VENTX (Homo sapiens, UniProt O95231 78-163, Y115F).
T3 sequence: T1 sequence with Y38F, Q44R

For test [6], the target named is T4, PAX4 (Homo sapiens, UniProt O43316 9-242).
T4 sequence: T2 sequence with K192R

Test [7] addresses HOXA2 (Homo sapiens, UniProt O43364 129-215, R185T).
In test [8] the target is HOXA4 (Homo sapiens, UniProt Q00056 201-287, R217L).
HOXA4 (Homo sapiens, UniProt Q00056 201-287, R217L), sequence (Q00056 201-287 R217L): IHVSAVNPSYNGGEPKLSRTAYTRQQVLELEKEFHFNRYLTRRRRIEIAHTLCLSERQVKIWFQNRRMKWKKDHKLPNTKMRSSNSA
Test [9] deals with HOXB4 (Homo sapiens, UniProt P17483 148-234, V174I).
HOXB4 (Homo sapiens, UniProt P17483 148-234, V174I), sequence (P17483 148-234 V174I): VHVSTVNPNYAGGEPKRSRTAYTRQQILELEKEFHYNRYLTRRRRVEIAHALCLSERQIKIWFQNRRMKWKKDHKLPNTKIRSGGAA
The target in test [10] is T5, PAX4 (Homo sapiens, UniProt O43316 9-242, R200Q).
T5 sequence: T2 sequence with K192Q

In test [11] the target is HOXA2 (Homo sapiens, UniProt O43364 129-215, R185K).
HOXA2 (Homo sapiens, UniProt O43364 129-215, R185K), sequence (O43364 129-215 R185K): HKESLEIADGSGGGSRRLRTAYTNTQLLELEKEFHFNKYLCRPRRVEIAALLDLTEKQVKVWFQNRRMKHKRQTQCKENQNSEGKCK
In test [12] the target is T6, PAX4 (Homo sapiens, UniProt O43316 9-242, F177V).
T6 sequence: T2 sequence with F169V, K192R

Test [13] has as its target MSX2 (Homo sapiens, UniProt P35548 130-214).
Test [14] addresses T7, PAX4 (Homo sapiens, UniProt O43316 9-242, F177Y).
T7 sequence: T2 sequence with F169Y, K192R

The target in test [15] is MSX2 (Homo sapiens, UniProt P35548 130-214, F161Y).
MSX2 (Homo sapiens, UniProt P35548 130-214, F161Y), sequence (P35548 130-214 F161Y): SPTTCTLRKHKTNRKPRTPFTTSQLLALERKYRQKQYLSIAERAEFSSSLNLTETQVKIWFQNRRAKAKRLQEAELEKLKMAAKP
For test [16], the target named is VAX1 (Homo sapiens, UniProt Q5SQQ9 86-172, T142I).
VAX1 (Homo sapiens, UniProt Q5SQQ9 86-172, T142I), sequence (Q5SQQ9 86-172 T142I): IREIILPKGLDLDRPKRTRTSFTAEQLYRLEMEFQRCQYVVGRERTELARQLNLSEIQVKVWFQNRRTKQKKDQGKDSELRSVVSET
The target of test [17] is HOXA4 (Homo sapiens, UniProt Q00056 201-287, W262F).
HOXA4 (Homo sapiens, UniProt Q00056 201-287, W262F), sequence (Q00056 201-287 W262F): as the sequence (Q00056 201-287 R217L) above, with L17R, W62F counted along it
Test [18] has as its target PRRX1 (Homo sapiens, UniProt P54821 80-166).
The target of test [19] is VAX1 (Homo sapiens, UniProt Q5SQQ9 86-172, K157R).
VAX1 (Homo sapiens, UniProt Q5SQQ9 86-172, K157R), sequence (Q5SQQ9 86-172 K157R): as the sequence (Q5SQQ9 86-172 T142I) above, with I57T, K72R counted along it

ALX4, sequence (Q9H161 200-286): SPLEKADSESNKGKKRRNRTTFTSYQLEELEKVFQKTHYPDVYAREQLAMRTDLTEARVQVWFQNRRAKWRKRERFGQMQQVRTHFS
PRRX1 (Homo sapiens, UniProt P54821 80-166), sequence (P54821 80-166): as the sequence (P54821 80-166 F113S) above, with S34F counted along it
HOXB4 (Homo sapiens, UniProt P17483 148-234), sequence (P17483 148-234): as the sequence (P17483 148-234 V174I) above, with I27V counted along it
HOXA2 (Homo sapiens, UniProt O43364 129-215, R185T), sequence (O43364 129-215 R185T): as the sequence (O43364 129-215 R185K) above, with K57T counted along it
MSX2 (Homo sapiens, UniProt P35548 130-214), sequence (P35548 130-214): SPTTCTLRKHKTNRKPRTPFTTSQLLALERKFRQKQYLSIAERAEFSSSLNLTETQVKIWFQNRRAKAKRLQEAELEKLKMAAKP

Regarding ACTAATTG, the binding signal is 13.1 upbm affinity estimate (log intensity, higher = more binding, comparable within an allelic series) in the test with HOXB4 [1]; 12.3 upbm affinity estimate (log intensity, higher = more binding, comparable within an allelic series) with VENTX [2]; 13.9 upbm affinity estimate (log intensity, higher = more binding, comparable within an allelic series) with ALX4; 11.5 upbm affinity estimate (log intensity, higher = more binding, comparable within an allelic series) with PAX4 [3]; 11.2 upbm affinity estimate (log intensity, higher = more binding, comparable within an allelic series) with PRRX1 [4]; 11.9 upbm affinity estimate (log intensity, higher = more binding, comparable within an allelic series) in the test with VENTX [5]. The binding signal with PAX4 [6] is 12.1 upbm affinity estimate (log intensity, higher = more binding, comparable within an allelic series); with HOXA2 [7] it was 13.2 upbm affinity estimate (log intensity, higher = more binding, comparable within an allelic series); in the test with HOXA4 [8], 11.8 upbm affinity estimate (log intensity, higher = more binding, comparable within an allelic series); with HOXB4 [9] it was 13.8 upbm affinity estimate (log intensity, higher = more binding, comparable within an allelic series); with PAX4 [10], 12 upbm affinity estimate (log intensity, higher = more binding, comparable within an allelic series); with HOXA2 [11], 13.3 upbm affinity estimate (log intensity, higher = more binding, comparable within an allelic series). Moreover, the binding signal with PAX4 [12] was 10.3 upbm affinity estimate (log intensity, higher = more binding, comparable within an allelic series); in the test with MSX2 [13], 14 upbm affinity estimate (log intensity, higher = more binding, comparable within an allelic series); with PAX4 [14] it was 10.7 upbm affinity estimate (log intensity, higher = more binding, comparable within an allelic series); in the test with MSX2 [15], 13.7 upbm affinity estimate (log intensity, higher = more binding, comparable within an allelic series); with VAX1 [16] it was 13 upbm affinity estimate (log intensity, higher = more binding, comparable within an allelic series); in the test with HOXA4 [17], 11.4 upbm affinity estimate (log intensity, higher = more binding, comparable within an allelic series). Besides, the binding signal was 13.3 upbm affinity estimate (log intensity, higher = more binding, comparable within an allelic series) with PRRX1 [18] and 13.3 upbm affinity estimate (log intensity, higher = more binding, comparable within an allelic series) in the test with VAX1 [19].
Take CAATTATG: the binding signal with HOXB4 [1] was 13 upbm affinity estimate (log intensity, higher = more binding, comparable within an allelic series); with ALX4 it was 13.8 upbm affinity estimate (log intensity, higher = more binding, comparable within an allelic series); in the test with PRRX1 [4] it was 11.3 upbm affinity estimate (log intensity, higher = more binding, comparable within an allelic series); with HOXA2 [7] it was 12.5 upbm affinity estimate (log intensity, higher = more binding, comparable within an allelic series); in the test with HOXB4 [9] it was 13.6 upbm affinity estimate (log intensity, higher = more binding, comparable within an allelic series); with MSX2 [13], 13.9 upbm affinity estimate (log intensity, higher = more binding, comparable within an allelic series). For the same sequence, the binding signal is 13.5 upbm affinity estimate (log intensity, higher = more binding, comparable within an allelic series) with MSX2 [15] and 13.5 upbm affinity estimate (log intensity, higher = more binding, comparable within an allelic series) with PRRX1 [18].
Regarding ATAATTAG, the binding signal with HOXB4 [1] is 13.6 upbm affinity estimate (log intensity, higher = more binding, comparable within an allelic series); with VENTX [2], 12.4 upbm affinity estimate (log intensity, higher = more binding, comparable within an allelic series); with ALX4, 14.4 upbm affinity estimate (log intensity, higher = more binding, comparable within an allelic series); with PAX4 [3], 12 upbm affinity estimate (log intensity, higher = more binding, comparable within an allelic series); in the test with PRRX1 [4], 11.9 upbm affinity estimate (log intensity, higher = more binding, comparable within an allelic series); with VENTX [5], 12.3 upbm affinity estimate (log intensity, higher = more binding, comparable within an allelic series). In addition, the binding signal with PAX4 [6] was 12.7 upbm affinity estimate (log intensity, higher = more binding, comparable within an allelic series); with HOXA2 [7], 13.9 upbm affinity estimate (log intensity, higher = more binding, comparable within an allelic series); in the test with HOXA4 [8] it was 12.7 upbm affinity estimate (log intensity, higher = more binding, comparable within an allelic series); with HOXB4 [9] it was 14.3 upbm affinity estimate (log intensity, higher = more binding, comparable within an allelic series); in the test with PAX4 [10] it was 12.6 upbm affinity estimate (log intensity, higher = more binding, comparable within an allelic series); with HOXA2 [11], 13.8 upbm affinity estimate (log intensity, higher = more binding, comparable within an allelic series). The binding signal with PAX4 [12] was 10.8 upbm affinity estimate (log intensity, higher = more binding, comparable within an allelic series); with MSX2 [13] it was 14.1 upbm affinity estimate (log intensity, higher = more binding, comparable within an allelic series); with PAX4 [14], 11.3 upbm affinity estimate (log intensity, higher = more binding, comparable within an allelic series); with MSX2 [15], 13.7 upbm affinity estimate (log intensity, higher = more binding, comparable within an allelic series); with VAX1 [16], 13.9 upbm affinity estimate (log intensity, higher = more binding, comparable within an allelic series); with HOXA4 [17], 12.3 upbm affinity estimate (log intensity, higher = more binding, comparable within an allelic series). Moreover, the binding signal in the test with PRRX1 [18] was 13.7 upbm affinity estimate (log intensity, higher = more binding, comparable within an allelic series); in the test with VAX1 [19] it was 13.9 upbm affinity estimate (log intensity, higher = more binding, comparable within an allelic series).
As for CTCAATTA, the binding signal with HOXB4 [1] is 13.1 upbm affinity estimate (log intensity, higher = more binding, comparable within an allelic series); in the test with ALX4, 13.9 upbm affinity estimate (log intensity, higher = more binding, comparable within an allelic series); with PRRX1 [4], 11.2 upbm affinity estimate (log intensity, higher = more binding, comparable within an allelic series); with HOXA2 [7] it was 12.6 upbm affinity estimate (log intensity, higher = more binding, comparable within an allelic series); in the test with HOXA4 [8], 12 upbm affinity estimate (log intensity, higher = more binding, comparable within an allelic series); with HOXB4 [9] it was 13.8 upbm affinity estimate (log intensity, higher = more binding, comparable within an allelic series). Moreover, the binding signal was 13 upbm affinity estimate (log intensity, higher = more binding, comparable within an allelic series) with HOXA2 [11]; 13.9 upbm affinity estimate (log intensity, higher = more binding, comparable within an allelic series) with MSX2 [13]; 13.5 upbm affinity estimate (log intensity, higher = more binding, comparable within an allelic series) with MSX2 [15]; 12.8 upbm affinity estimate (log intensity, higher = more binding, comparable within an allelic series) in the test with VAX1 [16]; 11.4 upbm affinity estimate (log intensity, higher = more binding, comparable within an allelic series) with HOXA4 [17]; 13.4 upbm affinity estimate (log intensity, higher = more binding, comparable within an allelic series) with PRRX1 [18]. The binding signal with VAX1 [19] was 12.9 upbm affinity estimate (log intensity, higher = more binding, comparable within an allelic series).
For the sequence TAATTAGA, the binding signal was 13.5 upbm affinity estimate (log intensity, higher = more binding, comparable within an allelic series) with HOXB4 [1]; 12.5 upbm affinity estimate (log intensity, higher = more binding, comparable within an allelic series) with VENTX [2]; 14.5 upbm affinity estimate (log intensity, higher = more binding, comparable within an allelic series) with ALX4; 12.2 upbm affinity estimate (log intensity, higher = more binding, comparable within an allelic series) with PAX4 [3]; 11.9 upbm affinity estimate (log intensity, higher = more binding, comparable within an allelic series) with PRRX1 [4]; 12.4 upbm affinity estimate (log intensity, higher = more binding, comparable within an allelic series) with VENTX [5]. For the same sequence, the binding signal in the test with PAX4 [6] was 12.8 upbm affinity estimate (log intensity, higher = more binding, comparable within an allelic series); in the test with HOXA2 [7], 13.9 upbm affinity estimate (log intensity, higher = more binding, comparable within an allelic series); with HOXA4 [8] it was 12.5 upbm affinity estimate (log intensity, higher = more binding, comparable within an allelic series); with HOXB4 [9] it was 14.2 upbm affinity estimate (log intensity, higher = more binding, comparable within an allelic series); with PAX4 [10], 12.7 upbm affinity estimate (log intensity, higher = more binding, comparable within an allelic series); with HOXA2 [11] it was 13.9 upbm affinity estimate (log intensity, higher = more binding, comparable within an allelic series). Moreover, the binding signal with PAX4 [12] is 11 upbm affinity estimate (log intensity, higher = more binding, comparable within an allelic series); with MSX2 [13], 14.1 upbm affinity estimate (log intensity, higher = more binding, comparable within an allelic series); with PAX4 [14] it was 11.5 upbm affinity estimate (log intensity, higher = more binding, comparable within an allelic series); with MSX2 [15] it was 13.7 upbm affinity estimate (log intensity, higher = more binding, comparable within an allelic series); in the test with VAX1 [16] it was 13.7 upbm affinity estimate (log intensity, higher = more binding, comparable within an allelic series); in the test with HOXA4 [17] it was 12.1 upbm affinity estimate (log intensity, higher = more binding, comparable within an allelic series). Moreover, the binding signal with PRRX1 [18] was 13.6 upbm affinity estimate (log intensity, higher = more binding, comparable within an allelic series); in the test with VAX1 [19], 13.9 upbm affinity estimate (log intensity, higher = more binding, comparable within an allelic series).
